In PubChem BioAssay:
Calls of active or inactive are those of the source.

Legend:
[1] = anti-His antibody binders, primary screen, artefact control for SMM control protein annotation, biochemical, small-molecule microarray, 635 nm fluorescence (AID 1128); details: anti-His Alexa647 antibody binding, higher = more signal;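 also: score merges feature fluorescence with signal-to-noise for each printed compound spot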
[2] = test system: Human papillomavirus type 1a E7 protein (residues 1-88); experiment: HPV1a E7 small-molecule binders, primary screen, biochemical, small-molecule microarray, residues 1-88, 635 nm (AID 1129); details: small-molecule microarray binding, fluorescence 635 nm; higher = more signal
[3] = target: Focal adhesion kinase 1 (Homo sapiens) (UniProt Q05397); experiment: small-molecule microarray binders of FAK, primary screen, biochemical, 635/667 nm fluorescence, BSA, DTT (AID 1130); details: PTK2 binding, 635 nm fluorescence, higher = more signal;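 also: composite of spot emission at 667 nm and signal to noise over triplicate slides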
Focal adhesion kinase 1 (Homo sapiens), sequence (Q05397 whole entry, looked up): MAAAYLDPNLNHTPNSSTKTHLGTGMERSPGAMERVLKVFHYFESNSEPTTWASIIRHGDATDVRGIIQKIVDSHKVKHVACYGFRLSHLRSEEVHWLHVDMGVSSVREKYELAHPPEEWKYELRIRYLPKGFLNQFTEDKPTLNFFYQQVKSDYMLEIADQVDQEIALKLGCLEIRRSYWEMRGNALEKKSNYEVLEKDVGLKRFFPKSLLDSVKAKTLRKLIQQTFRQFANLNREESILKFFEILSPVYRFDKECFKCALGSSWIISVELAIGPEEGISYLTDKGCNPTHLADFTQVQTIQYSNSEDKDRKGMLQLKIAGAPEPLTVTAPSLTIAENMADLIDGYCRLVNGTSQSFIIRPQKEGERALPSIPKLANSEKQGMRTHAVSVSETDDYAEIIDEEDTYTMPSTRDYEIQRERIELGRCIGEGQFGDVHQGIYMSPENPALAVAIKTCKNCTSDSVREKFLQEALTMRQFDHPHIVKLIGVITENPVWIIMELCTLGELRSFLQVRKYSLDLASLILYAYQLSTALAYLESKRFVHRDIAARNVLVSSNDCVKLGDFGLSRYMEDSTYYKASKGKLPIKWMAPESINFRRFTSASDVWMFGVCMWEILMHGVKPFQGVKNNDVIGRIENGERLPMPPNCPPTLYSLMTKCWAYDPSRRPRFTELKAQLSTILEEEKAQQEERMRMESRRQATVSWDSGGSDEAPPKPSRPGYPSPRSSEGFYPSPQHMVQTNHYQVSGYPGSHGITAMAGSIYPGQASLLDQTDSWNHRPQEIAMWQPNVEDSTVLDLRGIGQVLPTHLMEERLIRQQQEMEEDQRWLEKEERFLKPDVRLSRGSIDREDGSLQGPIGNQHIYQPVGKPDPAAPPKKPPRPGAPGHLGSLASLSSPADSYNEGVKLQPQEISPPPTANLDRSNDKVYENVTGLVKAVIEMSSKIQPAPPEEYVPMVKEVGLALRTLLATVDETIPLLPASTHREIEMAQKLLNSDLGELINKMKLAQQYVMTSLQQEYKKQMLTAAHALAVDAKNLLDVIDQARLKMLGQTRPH

[4] = test system: Fibrinogen (Alexa647-labelled); experiment: fibrinogen binders on compound microarrays, profiling panel, artefact control for SMM control-protein annotation, biochemical, small-molecule microarray, 635/667 nm fluorescence (AID 1131); details: fibrinogen-A647 binding fluorescence, higher = more signal;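 also: z-score merges 667 nm fluorescence with per-spot signal-to-noise over triplicate slides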
[5] = target: Follistatin (Homo sapiens) (UniProt P19883); experiment: follistatin binders on small-molecule microarrays, primary screen, biochemical, small-molecule microarray, 635/667 nm fluorescence (AID 1132); details: FST binding, 635 nm fluorescence, higher = more signal
Follistatin (Homo sapiens), sequence (P19883 whole entry, looked up): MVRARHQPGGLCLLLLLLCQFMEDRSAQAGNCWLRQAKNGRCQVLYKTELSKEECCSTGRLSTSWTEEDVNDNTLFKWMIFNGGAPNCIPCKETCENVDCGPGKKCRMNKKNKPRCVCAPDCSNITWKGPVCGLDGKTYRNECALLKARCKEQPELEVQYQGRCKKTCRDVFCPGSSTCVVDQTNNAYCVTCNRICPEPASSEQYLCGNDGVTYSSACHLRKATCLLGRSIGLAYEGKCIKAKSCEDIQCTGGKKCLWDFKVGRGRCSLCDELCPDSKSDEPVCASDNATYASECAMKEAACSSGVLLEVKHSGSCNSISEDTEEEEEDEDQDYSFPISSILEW

[6] = target: Fibroblast growth factor 2 (Homo sapiens) (UniProt P09038); experiment: FGF2 binders on small-molecule microarrays, primary screen, biochemical, small-molecule microarray, 635/667 nm fluorescence (AID 1133); details: small-molecule microarray binding, FGF2, fluorescence 635/667; higher = more signal
Fibroblast growth factor 2 (Homo sapiens), sequence (P09038 whole entry, looked up): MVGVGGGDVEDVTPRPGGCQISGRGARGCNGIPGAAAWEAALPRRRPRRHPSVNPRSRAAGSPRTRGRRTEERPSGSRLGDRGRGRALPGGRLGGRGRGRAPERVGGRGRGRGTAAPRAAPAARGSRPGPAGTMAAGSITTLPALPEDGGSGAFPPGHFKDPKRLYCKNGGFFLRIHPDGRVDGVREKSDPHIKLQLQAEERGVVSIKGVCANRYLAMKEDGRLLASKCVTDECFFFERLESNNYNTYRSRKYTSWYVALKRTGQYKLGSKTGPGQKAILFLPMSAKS

[7] = mitochondrial membrane potential change in A549 cells, profiling panel, cell-based, JC-1 fluorescence, basal, 24 h, 100 nL (AID 1138); details: higher = more signal;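 also: A549 lung adenocarcinoma cells under basal conditions with no added stimulus; test concentration not given here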
[8] = test system: Lefty1; experiment: Lefty1 binders on small-molecule microarrays, primary screen, biochemical, small-molecule microarray, 635/667 nm fluorescence (AID 1139); details: small-molecule microarray binding, fluorescence 635/667; higher = more signal
[9] = test system: wheat germ agglutinin (Triticum aestivum), Alexa647-labelled; experiment: wheat germ agglutinin binders on compound microarrays, profiling panel, artefact control for SMM control-protein annotation, biochemical, small-molecule microarray, 635/667 nm fluorescence (AID 1140); details: WGA-A647 binding, 635 nm fluorescence, higher = more signal;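 also: score merges 667 nm feature emission with signal to noise over triplicate slides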
[10] = target: Luciferin 4-monooxygenase (Photinus pyralis) (UniProt P08659); experiment: firefly luciferase enzyme inhibitors, primary screen, biochemical, luminescence, purified enzyme, 2006 set (AID 1141); details: SteadyGlo luminescence, 30 min, higher = more signal, called active from +8 up or from −8 down;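 also: cell-free assay with purified firefly luciferase at 100 ng per well in PBS; test concentration not given here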
Luciferin 4-monooxygenase (Photinus pyralis), sequence (P08659 whole entry, looked up): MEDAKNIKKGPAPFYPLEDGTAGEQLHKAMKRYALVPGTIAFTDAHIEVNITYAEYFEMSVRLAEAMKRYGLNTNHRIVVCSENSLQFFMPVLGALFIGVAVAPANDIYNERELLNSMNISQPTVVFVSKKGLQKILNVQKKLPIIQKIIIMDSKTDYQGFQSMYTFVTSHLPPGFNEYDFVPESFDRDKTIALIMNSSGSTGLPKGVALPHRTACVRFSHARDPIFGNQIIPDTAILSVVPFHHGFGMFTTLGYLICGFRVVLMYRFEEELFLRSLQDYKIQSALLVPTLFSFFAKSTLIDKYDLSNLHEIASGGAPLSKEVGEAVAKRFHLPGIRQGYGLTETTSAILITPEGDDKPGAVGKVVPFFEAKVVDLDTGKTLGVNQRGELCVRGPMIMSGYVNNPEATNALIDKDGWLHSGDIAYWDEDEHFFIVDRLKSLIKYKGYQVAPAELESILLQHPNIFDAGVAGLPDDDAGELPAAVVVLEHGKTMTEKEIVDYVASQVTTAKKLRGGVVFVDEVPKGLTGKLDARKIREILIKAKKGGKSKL

Row | Structure (SMILES) | composite z-score [1] | composite z-score [2] | composite z-score [3] | composite z-score [4] | composite z-score [5] | composite z-score [6] | z-score [7] | composite z-score [8] | composite z-score [9] | z-score [10]
1 | COCCOC(=O)N1C(=O)[C@@]2(c3cc(C#CCCO)ccc31)[C@H](C(=O)N1CCc3cc(OC)c(OC)cc3C1)[C@H]1C(=O)O[C@H](c3ccccc3)[C@H](c3ccccc3)N1[C@@H]2c1ccc(O)cc1 | 1.89 | 1.22 | 0.831 | 0.904 | 0.949 | 0.622 | 0.188 | 0.791 | 0.393 | -0.407 (inactive)
2 | NC(=O)[C@@H]1[C@H]2C(=O)O[C@H](c3ccccc3)[C@H](c3ccccc3)N2[C@H](c2ccc(O)cc2)[C@@]12C(=O)Nc1ccc(C#CC3(O)CCCCCC3)cc12 | 0.6 | -0.239 | -0.205 | -0.819 | -0.0584 | -0.384 | -1.06 | -0.502 | -0.0999 | -0.869 (inactive)
3 | C=CCN1C(=O)[C@]2(O[C@H](CCO)[C@@H]([Si](C)(C)c3ccc(OC)cc3)[C@@H]2C)c2cc(N3CCCCC3=O)ccc21 | 1.74 | 1.2 | 0.162 | 0.799 | 1.32 | 0.361 | 0.517 | 1.52 | 0.679 | -0.117 (inactive)
4 | CCC(CC)C(O)C1C=CC2C(=O)N(C)C(=O)C2N1Nc1ccccc1 (stereo not given) | 1.02 | 1.08 | 0.43 | 0.964 | 0.895 | -0.194 | -0.513 | 0.434 | 1.1 | -0.445 (inactive)
5 | C=CCC(OC(C)=O)[C@@H]1[C@@H](N(Cc2ccc(-c3ccccc3)cc2)C(=O)Cc2ccc(F)cc2)c2cc(OCCCO)ccc2N1C(=O)c1ccc(-c2ccccc2)cc1 (stereo not given in full) | -0.414 | -1.03 | -0.0744 | 0.259 | 0.267 | -0.297 | 0.796 | -0.0123 | -0.217 | 1.03 (inactive)
6 | CCCCC(=C=CC[C@@H](O)c1ccccc1OCCO)CCO | -0.448 | -0.21 | -0.206 | -0.883 | 0.531 | -0.397 | 1.25 | 0.036 | 0.177 | -1.85 (inactive)
7 | C=CCOC(=O)[C@H]1[C@@H]2C(=O)O[C@@H](c3ccccc3)[C@@H](c3ccccc3)N2[C@@H](c2ccc(OCCOC(=O)[C@@H]3C[C@@H]4C(=O)N[C@@H](CCCCN(C)C)C(=O)N4[C@@H]3c3ccc(O)cc3)cc2)[C@]12C(=O)Nc1ccc(I)cc12 | 2.26 | 1.22 | 0.565 | 0.733 | 1.16 | 1.57 | -1.63 | 1.54 | 0.81 | -4.39 (inactive)
8 | CN1C(=O)C2C=CC(C(O)Cc3ccccc3)N(Nc3ccccc3)C2C1=O (stereo not given) | 1.61 | 0.257 | 0.385 | 0.944 | 0.27 | -0.408 | -0.375 | -0.0697 | 1.12 | -0.492 (inactive)
9 | COCCOC(=O)N1C(=O)[C@@]2(c3cc(C#Cc4ccc(OC)cc4)ccc31)[C@H](C(=O)N1CCCCCCC1)[C@H]1C(=O)O[C@H](c3ccccc3)[C@H](c3ccccc3)N1[C@@H]2c1ccc(OCCO)cc1 | 0.885 | 0.94 | 0.409 | 0.905 | 1.58 | 2.1 | -0.951 | 1.36 | 1.32 | -2.56 (inactive)
10 | COCC(=C=CC[C@H](O)c1ccccc1OCCO)C[C@H](O)c1cc(Cl)cc(Cl)c1O | -0.058 | 0.914 | 0.469 | 0.974 | 0.888 | 1.59 | -0.54 | 0.685 | 0.351 | -1.28 (inactive)
11 | COC(=O)[C@@]1(Cc2ccc(OC)cc2)[C@H]2c3cc(C(=O)N4CCCC4)n(Cc4ccsc4Br)c3C[C@H]2CN1C(=O)c1ccccc1 | 0.198 | 1.12 | 0.565 | -0.152 | 0.073 | -0.88 | -0.404 | -0.402 | 0.604 | -0.777 (inactive)
12 | O=C1OCCC/C=C\[C@H]2OC34C=CCN(CCN5CCOCC5)C(=O)[C@H]3N(CCCO)C(=O)[C@@H]4C12 (stereo not given in full) | -0.851 | -0.786 | -0.253 | -1.16 | -0.803 | -0.506 | -0.278 | -0.483 | 0.023 | 0.266 (inactive)
13 | CCN(CC)c1ccc(N2CC=CC34O[C@@H]5/C=C\CCC(C)OC(=O)C5[C@H]3C(=O)N(C(CO)C(C)C)[C@@H]4C2=O)cc1 (stereo not given in full) | -0.264 | -0.651 | 0.174 | -0.4 | -0.452 | 0.0509 | 0.93 | -0.674 | -0.558 | -1.09 (inactive)
14 | COC(=O)[C@@]1(Cc2ccc(OC)cc2)[C@H]2c3cc(C(=O)N4CCCC4)n(Cc4ccc(OC)c(OC)c4)c3C[C@H]2CN1C(=O)c1ccccc1 | 2.04 | 1.22 | 0.343 | 0.607 | 1.37 | 0.515 | 1.58 | 0.724 | 0.742 | 2.16 (inactive)
15 | CCCCN1CC=CC23O[C@@H]4C=CCOC(=O)[C@@H]4[C@H]2C(=O)N(CCCCCO)[C@@H]3C1=O (stereo not given in full) | 0.0981 | -0.444 | -0.204 | -0.921 | -0.712 | -0.342 | -0.478 | -0.393 | -0.651 | 0.01 (inactive)
16 | C=C(COC)/C(=C/C[C@@H](OC(C)=O)c1ccc(CO)o1)c1cnc2ccccc2c1 | 0.562 | 1.14 | -0.23 | 0.962 | 1.44 | 1.57 | -0.482 | 1.46 | 1.04 | -3.82 (inactive)
